# From PubChem
# An excerpt weighted towards active compounds, which were near 3.1% of everything screened.
# Vif-APOBEC3G blk: inhibitors of Vif-APOBEC3G interaction; AID 602310; hit rate 0.076% among 410,000; Potency, µM (doses to about 46.1 µM), inactives show at the top dose activity, negative = active, hits mostly inhibitors; HeLa A3G-eYFP + Vif (tagged APOBEC3G with the HIV-1 protein that degrades it), YFP fluorescence, overnight; note: potency is the fitted concentration of half-maximal effect; % is set by controls: 0 for no effect and ±100 for the full control effect; nearly all actives have a fitted effect of over 60% in size
# Target sequence (Q9HC16 whole entry, looked up): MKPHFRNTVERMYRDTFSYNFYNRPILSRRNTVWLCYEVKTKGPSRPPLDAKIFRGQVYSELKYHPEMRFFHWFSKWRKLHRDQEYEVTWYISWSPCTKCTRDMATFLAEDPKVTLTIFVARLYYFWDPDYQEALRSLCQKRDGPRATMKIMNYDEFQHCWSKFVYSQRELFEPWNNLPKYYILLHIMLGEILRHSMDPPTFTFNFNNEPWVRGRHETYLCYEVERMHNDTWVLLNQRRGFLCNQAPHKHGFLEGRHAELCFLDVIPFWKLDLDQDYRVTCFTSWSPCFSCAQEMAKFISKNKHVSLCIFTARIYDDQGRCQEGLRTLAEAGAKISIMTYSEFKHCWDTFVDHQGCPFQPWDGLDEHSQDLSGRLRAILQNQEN
#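 Read-out is eYFP fluorescence (Ex 488/Em 500-530) from Vif-expressing HeLa A3G-eYFP cells; more signal means A3G escaped Vif-mediated degradation. Cells plated overnight, compound pinned in, incubated overnight at 37 deg C.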
# Vif-A3F inh: inhibitors of Vif-A3F interaction; AID 602313; HeLa A3F-eYFP + Vif (tagged APOBEC3F with the HIV-1 protein that degrades it), YFP fluorescence increase; hit rate 0.2% among 390,000; Potency, µM (highest dose often 46.1 µM), for inactives: at the highest dose activity, negative = active; note: potency is the fitted concentration of half-maximal effect; % of control where 0% means no effect; nearly all actives have a fitted effect of over 65% in size
#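 HeLa cells stably expressing Vif plus C-terminally eYFP-tagged A3F were seeded, incubated overnight at 37 deg C, dosed with compound, incubated overnight again at 37 deg C. Yellow fluorescence (Ex 488/Em 500-530) reported blocked Vif-mediated A3F-eYFP degradation.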
# TSHR antag: blocks TSH signaling through the human TSH receptor | TSHR-expressing cells, TSH-stimulated cAMP HTRF, 2 h; active compounds read low | AID 504810 | P16473 | activity change, negative = inhibition, % at 11.5 µM | hit rate 0.2% among 330,000;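 active = activity change below a set negative limit, meaning inhibition stronger than a set level, cut at about -70% in these data; inconclusive = activity change between two set negative limits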; note: % is set by controls: 0 for no effect and ±100 for the full control effect
#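 Read-out is FRET at 665 nm (cryptate excitation 337 nm) from a cryptate-tagged anti-cAMP antibody, competed by cell cAMP against cAMP-d2. Compounds are tested on freshly harvested TSHR cells challenged with 4nM TSH (EC80) for 2 hours at 37 deg C.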
# VDR inh: inhibitors of human vitamin D receptor. P11473. AID 504847. VDR-SRC2-3 peptide fluorescence polarization, 2 h. Potency, µM, for the others: max response, negative = inhibition, most hits filed as inhibitors. hit rate 0.93% among 400,000; note: potency is the fitted concentration of half-maximal effect; % is set by controls: 0 for no effect and ±100 for the full control effect
#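 Compounds are added to VDR with labelled SRC2-3 coactivator peptide and held 2 h at room temperature. Inhibition of the VDR–peptide interaction is then read as a change in fluorescence polarization.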
# PLK1 PBD inh: blocks phosphopeptide binding to human PLK1 polo-box domain; Plk1 PBD binding of FITC phosphopeptide, fluorescence polarization; Potency, µM, inactives show max response, negative = inhibition, most hits filed as inhibitors; hit rate 2.8% among 360,000; AID 720504; note: potency is the fitted concentration of half-maximal effect; series mostly up to about 57 µM; % is set by controls: 0 for no effect and ±100 for the full control effect; nearly all actives have a fitted effect of over 65% in size
# The depositor's hits bear a star; ? = inconclusive; / = no result given; ! = not confirmed by another sample. Unless noted, calls come from the whole dose curve; as a rule, active = well fitted curve in the direction sought with a large enough effect; inconclusive = small, poorly fitted or top-dose-only effect, or another doubt; inactive = no such curve, though single readings can be large; an effect the other way counts as inactive or inconclusive.
SMILES,Vif-APOBEC3G blk,Vif-A3F inh,TSHR antag,VDR inh,PLK1 PBD inh
O=c1[nH]c(=O)c2ncn(C3OC(CO)C(O)C3O)c2[nH]1 (configuration not stated),3%,/,/,-7%,/
Cc1ccccc1-n1ncc2c1CC(C)(C)CC2NC(=O)c1ccncc1 (configuration not stated),-1%,5%,2,0%,1%
C=CCNc1nc2c3ccccc3n(C(C)=O)c2s1,-4%,2%,4,-29%,27µM*
CC/C=C\C/C=C\C/C=C\C/C=C\C/C=C\C/C=C\CCC(=O)O,/,/,/,32µM*!,/
O=C1CC(=O)N(Cc2ccco2)C(=O)N1,-14%,?,1,?,6.7µM*
O=C(c1c(F)c(F)c(F)c(F)c1F)N1CCN(c2cccc(C(F)(F)F)c2)CC1,?,-8%,-3,?,6µM*
CC1CCN(C(c2ccc(N(C)C)cc2)c2nnnn2C(C)(C)C)CC1 (configuration not stated),0%,0%,6,50µM*,-3%
N#Cc1c(F)cccc1N1CCN(Cc2ccc3c(c2)OCO3)CC1,0%,0%,-90*,-1%,-17%
CN(C)C(=O)c1ccc(-c2ccc3ncnc(NCCN4CCOCC4)c3c2)cc1,/,/,/,5%,/
COc1ccc(-c2nc3ccc(NC(C)=O)cc3c(=O)n2Cc2cccc(Cl)c2)cc1COc1ccc(NC(C)=O)cc1,/,/,/,-12%,/
COc1ccc(-c2cc(C3C4C=CCC(C)C4C(=O)N3Cc3ccccc3)ccc2F)cc1OC (configuration not stated),0%,/,/,-4%,/
CC(C)c1nn2c(=O)cc(COc3cccc(NC(=O)c4ccco4)c3)nc2s1,0%,3%,18,-32%,24µM*
CCOC(=O)CCNCc1ccc(OC)c(OC)c1,-5%,3%,7,?,24µM*
Cc1ncc(CO)c(/C=N/NC(=S)Nc2ccc(C(C)C)cc2)c1O,3%,0%,-3,?,12µM*
Cc1ccc(C)c(NS(=O)(=O)c2ccc(OCC(=O)NCC3CCCO3)cc2)c1 (configuration not stated),-2%,10%,-12,4%,-20%
Cc1nn(Cc2ccccc2)c2c1C(c1cccc(Cl)c1)C(C#N)=C(N)O2 (configuration not stated),?,/,-10,?,27µM*
CN(C)C(=O)c1ccc(-c2nccc(NCc3cccs3)n2)cc1,/,/,/,45µM*,/
N#Cc1cc([N+](=O)[O-])ccc1N1CCCC1,-6%,-10%,0,?,27µM*
CCCCCCCCCC[Si](C)(C)CCC(=O)N[C@@H](Cc1ccc(C)cc1)c1ccccc1,3%,/,/,/,/
COc1ccc(C2CC(=O)Oc3c(C(CCN4CCCC(C)C4)c4cc(OC)c(OC)c(OC)c4)c(OC)cc(OC)c32)cc1 (configuration not stated),3%,/,/,-8%,/
Clc1ccccc1-c1nc(NC2CCNCC2)c2ccccc2n1,/,/,/,40µM*,/
COc1ccccc1CNS(=O)(=O)c1cc(-c2cc(C)no2)ccc1C(C)C,1%,-2%,-80*,-17%,-12%
COc1ccc2c(c1)C(c1ccccc1C)CC(=O)O2 (configuration not stated),/,/,/,-3%,/
CC1CC(=O)C(C(C2=C(O)CC(C)CC2=O)c2ccccc2)=C(O)C1 (configuration not stated),1%,-15%,/,?,12µM*
O=C(/C=C/c1ccccc1)CCN1CCCCC1,?,?,/,28µM*,6.7µM*
SMILES,Vif-APOBEC3G blk,Vif-A3F inh,TSHR antag,VDR inh,PLK1 PBD inh
NNC(=O)c1cc(-c2ccccc2)sc1N,1%,1%,-4,-7%,-10%
COc1ccc([C@H]2c3cc(OC)c(OC)cc3C[C@@H](C)[C@@H]2C)cc1OC,/,/,/,-5%,/
COc1ccc(/C=C(/C#N)C(=O)Nc2ccccc2C)cc1C(=O)O,1%,0%,3,-13%,-3%
O=C1C=C(O)c2c(O)cccc2C1=O,/,/,13,/,/
COC(=O)C1C(O)CC[C@H]2CN3CCc4c([nH]c5ccccc45)C3C[C@H]12 (some centres not stated),/,/,/,29%,/
O=C(NCCNCCO)C1(C(F)(F)F)CC(CCc2ccccc2)CCCO1 (configuration not stated),4%,/,/,-1%,/
Oc1c(C(c2ccccn2)N2CCC(Cc3ccccc3)CC2)cc(Cl)c2cccnc12 (configuration not stated),?,?,-1,?,?
Cn1c(=O)oc2cc(S(=O)(=O)N3CCCC(C(=O)NCc4ccc(F)cc4)C3)ccc21 (configuration not stated),5%,-14%,/,-14%,/
COCCNC(=O)c1ccccc1N(Cc1ccccc1)S(=O)(=O)c1ccc(C)cc1,-7%,-6%,2,-28%,27µM*
O=C(NC(=S)Nc1ccc(NC(=O)c2cccs2)cc1)c1ccco1,-17%,6%,8,?,19µM*
CCC(=O)Nc1c(C#N)c2nc3ccccc3nc2n1C1CCCCC1,-6%,-12%,2,6%,0%
CC(C)(C)c1csc(NC(=O)CSc2nc3ccccc3c(=O)[nH]2)n1,-3%,-20%,-21,-7%,?
CCCN(CCC)c1ccc(/C=C/c2ccnc3ccccc23)cc1,11µM*,/,/,/,/
CCNC(=O)c1c(O)c2c([nH]c1=O)CCCC2,-4%,2%,-4,?,27µM*
COc1ccc(O)c(C(=O)c2coc(=N)c(C(=O)Nc3ccc(SC(F)F)cc3)c2)c1,5%,13µM*,-19,-4%,33%
COCCCN(C(=S)Nc1c(C)cc(C)cc1C)C(C)c1ccccn1 (configuration not stated),0%,-3%,-1,6%,24µM*
COc1cccc(/C=N/NC(=O)CSc2cccc3cccnc23)c1,-23%,0%,-4,-18%,?
C/C(=N\NC(=O)c1nnn(-c2nonc2N)c1-c1ccc(Cl)c(Cl)c1)c1ccncc1,-4%,2%,-87*,9%,-4%
O=C(Cn1c(SCCOc2ccccc2Cl)nc2ccccc21)N1CCOCC1,-4%,2%,/,15%,/
CCN1C(=S)SC(=O)C1=C1C=C(C)N(Cc2ccco2)C(C)=C1,11µM*,?,-4,8%,1%
Cc1ccc2c(c1)c1c(c(=O)n(-c3ccccc3C)c(=O)n1CC(=O)NCc1ccccc1)n2C,0%,0%,/,4%,/
Oc1ccc(Nc2ncnc3scc(-c4ccccc4)c23)cc1,-6%,-22%,-26,-1%,18%
Cc1c(NC(=O)CSc2n[nH]c(=O)n2-c2ccccc2)c(=O)n(-c2ccccc2)n1C,1%,-19%,-1,?,27µM*
O=C1C2C3C=CC(CNS(=O)(=O)c4ccccc4)(O3)C2C(=O)N1c1ccc(Cl)cc1 (configuration not stated),-2%,-19%,8,79µM*,-6%
CC(C)[C@H](NC(=O)C1CCN(S(=O)(=O)c2ccc(F)cc2)CC1)C(=O)NCc1ccco1,10%,2%,-3,-26%,27µM*
O=C(O)c1cc2ccccc2c(Cc2cc3ccccc3c(C(=O)O)c2O)c1O (tested in a mixture with another compound),/,/,/,14µM*,/
Cc1ccc(C(=O)CSc2nnc(-c3ccco3)n2C)cc1,-2%,-4%,1,50µM*,6µM*
